Most compounds without a hit are left out; they make up all but 7.4% or so of the library.
SMN2 splice up: qHTS Assay for Enhancers of SMN2 Splice Variant Expression; HEK293 SMN2-luciferase splicing reporter, luminescence, 30-36 h; Potency, µM (highest dose often 46.1 µM), hits mostly activators; hit rate 2.8% among 210,000; further: nearly all actives have a fitted effect of over 55% in size
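HEK293 cells carry an SMN2 minigene-luciferase reporter in which exon 7 inclusion puts luciferase in frame. Cells were seeded at 2000 cells/well, attached for 10-12 hours, then exposed to compounds for 30-36 hours at 37C before ONE-Glo luminescence.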
p53 reactivator: qHTS assay for re-activators of p53 using a Luc reporter. H1299 p53-A138V BP100-luciferase reporter, luminescence, 24 h. Potency, µM (doses to about 92.2 µM), hits mostly activators. hit rate 0.063% among 320,000. AID 504706, 2011; further: nearly all actives have a fitted effect of over 45% in size
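p53-null H1299 cells stably carrying temperature-sensitive p53-A138V and a BP100-luciferase reporter were pinned with compounds (4-point, 1:5 series) and held 24 hrs at 37 deg C. Luminescence was read 10 min after detection reagent.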
NPC1 promoter act: qHTS Assay for NPC1 Promoter Activators | hit rate 2.4% among 320,000 | AID 485313, 2010 | Huh7 NPC1 promoter luciferase reporter, 24 h | Potency, µM (series often up to 9.22 µM), usual class: activators; further: nearly all actives have a fitted effect of over 60% in size
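Readout is luciferase luminescence, reflecting NPC1 promoter activation in stably transfected Huh7 cells after 24 h compound exposure at 37 °C in reduced-serum medium with 10% FBS.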
FLuc modulator: qHTS profiling assay for firefly luciferase inhibitor/activator using purifed enzyme and Km concentrations of substrates (counterscreen for miR-21 project); Potency, µM (doses to about 57.5 µM), hits mostly inhibitors; AID 588342, 2011; Luciferin 4-monooxygenase (Photinus pyralis), P08659; purified FLuc, Km substrates, luminescence inhibition; hit rate 6.9% among 360,000; further: nearly all actives have a fitted effect of over 55% in size
Target sequence (P08659 whole entry, looked up): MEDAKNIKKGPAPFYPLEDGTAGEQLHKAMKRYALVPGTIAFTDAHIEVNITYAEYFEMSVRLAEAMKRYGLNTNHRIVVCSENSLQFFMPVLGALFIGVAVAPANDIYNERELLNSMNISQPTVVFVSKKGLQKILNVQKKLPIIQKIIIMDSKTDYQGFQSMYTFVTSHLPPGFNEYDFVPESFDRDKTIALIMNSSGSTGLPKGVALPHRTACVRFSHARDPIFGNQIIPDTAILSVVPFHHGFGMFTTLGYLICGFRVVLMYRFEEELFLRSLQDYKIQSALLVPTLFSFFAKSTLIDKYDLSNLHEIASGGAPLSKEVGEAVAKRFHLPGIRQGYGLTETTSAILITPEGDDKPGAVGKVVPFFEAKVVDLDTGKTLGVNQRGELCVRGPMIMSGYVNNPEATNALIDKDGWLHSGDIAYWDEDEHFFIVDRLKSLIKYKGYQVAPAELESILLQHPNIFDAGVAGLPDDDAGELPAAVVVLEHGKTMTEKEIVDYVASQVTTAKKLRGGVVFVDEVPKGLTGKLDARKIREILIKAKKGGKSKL
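Biochemical qHTS of compounds, final roughly 60 µM downward over six points, against 10 nM purified firefly luciferase using Km concentrations of substrates (10 uM D-luciferin, 10 uM ATP) in Tris acetate pH 7.5 buffer; luminescence output.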
Rab9 prom act: qHTS Assay for Rab9 Promoter Activators; Huh7 Rab9 promoter-luciferase reporter, luminescence, 24 h; Potency, µM (highest dose often 9.22 µM), most hits filed as activators; hit rate 2.8% among 320,000; AID 485297, 2010; further: nearly all actives have a fitted effect of over 60% in size
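Stable Rab9-luc Huh7, 1500 cells/well, 2 h settle; cmpd in DMSO, 24 h, 37 °C/5% CO2; luciferase reagent 10 min RT; luminescence.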
ELG1 genotox: qHTS screen for small molecules that induce genotoxicity in human embryonic kidney (HEK293T) cells expressing luciferase-tagged ELG1; HEK293T ELG1-luciferase reporter, luminescence, 16 h; Potency, µM (titrated, usually from 46 µM), most hits filed as activators; hit rate 1.3% among 330,000; AID 504466, 2011; further: nearly all actives have a fitted effect of over 60% in size
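Quantitative HTS format in 1536-well plates. HEK293T ELG1-luciferase reporter cells receive test compound and are incubated 16 hr at 37 °C, 5% CO2; ONE-Glo added, 30 min room temperature, then luminescence read.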
A number is an active result; – = inactive; ? = inconclusive; · = no result given; [ ] = another dose, or the depositor's remark. The call rests on the fitted dose curve; in most records, active means well fitted curve in the direction sought with a large enough effect; inconclusive means small, poorly fitted or top-dose-only effect, or another doubt; inactive means no such curve, though single readings can be large; an effect the other way counts as inactive or inconclusive.

SMILES	SMN2 splice up	p53 reactivator	NPC1 promoter act	FLuc modulator	Rab9 prom act	ELG1 genotox
CC1CCc2sc(NC(=O)c3ccc(N4C(=O)CCC4=O)cc3)c(C(N)=O)c2C1 (stereo not given)	·	–	–	?	–	–
CCOc1ccc(-c2nc(C)c(C(C)=O)n2O)cc1	13µM	–	–	6.7µM	?	?
O=C(Nc1nc2ccc(Cl)cc2s1)c1cccc(N2C(=O)CCC2=O)c1	·	?	–	1.3µM	?	?
O=C(N/N=C/c1cc2c(cc1Br)OCO2)c1c[nH]c2ccccc12	11µM	–	2.5µM	9.5µM	2.5µM	–
O=C(Cc1ccc(Cl)cc1)Nc1ccc(SC(F)F)cc1	–	?	–	?	–	–
Cc1ccc(C)n1-c1ccc(-c2nnco2)cc1	–	–	–	–	–	–
N=c1n(CC(=O)c2ccc(Br)s2)c2ccccc2n1Cc1ccccc1	·	–	–	–	–	–
COc1ccc(OCCCn2c(=O)oc3ccc(C)cc32)cc1	?	·	·	–	·	·
O=C(NCCc1ccc2c(c1)OCCO2)c1ccccc1F	–	?	?	?	–	–
O=C(O)c1ccc(/C=C(\c2nc3ccccc3[nH]2)c2nc3ccccc3s2)cc1	·	–	–	15µM	–	–
CCOC(=O)N1CCC(NC(=O)c2oc3c(F)cccc3c2C)CC1	·	?	–	?	?	–[9.26 µM]
O=C(Nc1sc2c(c1C(=O)NCC1CCCO1)CCC2)c1cc(=O)c2ccccc2o1 (stereo not given)	–	·	·	–	·	·
O=C(/C=C/c1cccs1)c1ccc(N2CCOCC2)cc1	–	–	3.5µM	0.24µM	2.2µM	?
CC(=O)c1cccc(NS(=O)(=O)c2ccc(N/C=C/C(=O)c3ccc(F)cc3)cc2)c1	–	–	–	–	–	–
CC1CCc2c(sc(NC(=O)Cn3nc(C(=O)O)c4ccccc4c3=O)c2C#N)C1 (stereo not given)	·	–	–	12µM	–	–
CCOC(=O)c1cccc(Nc2nc(C)cc(C)n2)c1	?	?	?	?	4.5µM	–
CC(=O)Nc1cccc(NC(=O)c2cc(Cl)ccc2Cl)c1	–	–	–	–	–	–
CCOc1ccc(S(=O)(=O)N/N=C2/CC(c3ccccc3)Oc3ccccc32)cc1 (stereo not given)	?	–	–	21µM	–	–
COc1ccc(NS(=O)(=O)c2cccc(-c3nnc(-c4ccccc4)o3)c2)cc1	–	–	–	–	–	–
COc1cc(NC(=O)c2ccccc2Cl)ccc1NC(=O)c1cccs1	22µM	–	?	13µM	2.8µM	?
COc1ccc(NC(=O)N2CCCc3ccccc32)cc1	–	–	–	?	–	–
O=C(OCC1CC(c2ccccc2)=NO1)c1ccco1 (stereo not given)	·	–	–	7.57µM	–	–
Cc1c(/C(O)=C2/C(=O)C(=O)N(Cc3cccnc3)C2c2cccs2)cnn1-c1ccccc1 (stereo not given)	–	?	?	–[2.3 µM]	3.5µM	?
O=C(Nc1cccc(NC(=O)c2ccc3c(c2)OCO3)c1)c1ccccc1	–	–	–	?	–	–
Cc1cc(C)nc(Nc2nc3ccccc3[nH]2)n1	13µM	·	?	?	?	?
SMILES	SMN2 splice up	p53 reactivator	NPC1 promoter act	FLuc modulator	Rab9 prom act	ELG1 genotox
O=c1[nH]c(COc2ccc(Cl)cc2Br)nc2ccccc12	·	–	2.8µM	6µM	2.8µM	?
O=C(Nc1cccc(F)c1)C1CCN(S(=O)(=O)c2ccc3[nH]c4c(c3c2)CCCCC4)CC1	·	·	·	–	·	·
CC(C)(C)NCc1cccn1-c1sc2c(c1C#N)CCCC2	–	–	–	–	–	–
Cc1cccc(C(=O)N/N=C/c2ccc3c(c2)OCO3)n1	–	–	–	?	–	–
CCOc1ccc(C2CC(=O)Nc3c2c(=O)nc(SCc2ccccc2C)n3C)cc1OC (stereo not given)	·	·	·	–	·	·
COc1cccc(OCc2nn3c(=O)c(-c4ccccc4)nnc3s2)c1	·	–	–	–	–	–
COc1ccc(C(=O)NCc2ccco2)cc1S(=O)(=O)NC1CC1	·	–	–	·	–	–
O=C(Nc1nc2ccccc2s1)C1CCN(C(=O)c2ccco2)CC1	·	–	–	–	–	–
Cc1ccc(C2=NN3C(C2)c2ccccc2OC32C(=O)Nc3ccccc32)cc1 (stereo not given)	?	·	2.5µM	15µM	?	?
O=C(Nc1ccon1)c1ccc2c(c1)OCO2	?	–	–	?	?	?
Cc1ccc(CO/N=C/C2=C(Cl)c3ccccc3CC2)cc1	–	·	·	–	·	·
COC(=O)Cc1c(C)nc2nc(-c3ccccc3)[nH]n2c1=O	–	–	–	17µM	–	–
Cc1cc(OC(C)C(=O)NCCCn2ccnc2)c2c(C)c(C)c(=O)oc2c1 (stereo not given)	·	–	–	–	–	–
Cc1ccc2sc(NC(=O)C3CC3)nc2c1C	·	–	?	17µM	?	?
O=S(=O)(O)c1ccc(-c2nnc(-c3ccccn3)nc2-c2ccc(S(=O)(=O)O)o2)o1	–[9.22 µM]	·	·	·	·	·
COC(=O)[C@@H]1C[C@H]1[C@@H](NC(=O)c1cccnc1)c1ccccc1	–	·	·	·	·	·
CSc1ccccc1C(=O)N1CCN(S(=O)(=O)c2sc(C(=O)O)c(C)c2C(=O)O)CC1	·	–	–	·	–	–
CNC(=O)c1c(NC(=O)C2=COCCO2)sc2c1CCCC2	·	–	–	17µM	–	–
CC(OC(=O)CCOc1ccccc1)C(=O)NC1CC1 (stereo not given)	·	–	–	–	–	–
COc1ccc(-c2nn(-c3ccccc3)cc2/C=N/NC(N)=S)cc1OC	–	–	–	5.4µM	–	–
CCOc1ccccc1NC(=O)c1ccc2c(c1)C(=O)N(CC)C2=O	·	·	–	–	–	–
COC(=O)C1CCCCN1C(=O)c1ccc2oc(Cc3ccccc3)nc2c1 (stereo not given)	·	–	3.55µM	15.1µM	?	?
CCOc1cccc2cc(-c3cn4cc(C)ccc4n3)c(=O)oc12	2.8µM	–	0.63µM	0.12µM	0.56µM	?
Cc1cc(C(=O)NCc2ccco2)no1	·	–	–	–	–	–
O=C(CCCn1c(=O)c2ccccc2n(CC(=O)Nc2ccc(F)cc2F)c1=O)NCc1ccccc1Cl	–	·	·	–	·	·
COc1ccc(C(=O)Nc2cccc(C(=O)O)c2)cc1S(=O)(=O)N1CCCC1	·	–	?	11µM	?	–
COc1cc2c(cc1NC(=O)Cc1ccc(C)cc1)oc1ccccc12	8.9µM	?	–	15µM	?	–
O=C(OCC(=O)N1CCN(C(=O)c2ccco2)CC1)c1ccccc1C(=O)c1ccccc1	–	–	–	–	–	–
N#CC1(c2ccc(NC(=O)c3ccccc3)cc2)CCCC1	14.1µM	–	0.282µM	1.35µM	0.398µM	?
O=C(N/N=C/c1c[nH]c2ccc(Br)cc12)c1ccc2c(c1)OCO2	–	–	–	26.9µM	–	–

Screens deposited in PubChem by National Center for Advancing Translational Sciences (NCATS).
